# Assay results: PMC4336329 (PLoS ONE, 2015)
# Hit rate of the full screen: of about 310,000 compounds, about 14,000 (4.5%) showed an effect of 50% or more. The effect is printed as a negative number. For the sample, strong results were picked, then their nearest neighbours and some compounds at random.
# Biological target: human ether-à-go-go-related gene (hERG) potassium channel (human, UniProt Q12809)
# Assay: primary screen, population patch clamp on CHO cells stably expressing hERG; higher = less effect of the substance
# 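Note: peak tail current of the secondary pulse compared with the same well before compound.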
# Sequence of human ether-à-go-go-related gene (hERG) potassium channel (Q12809 whole entry, looked up): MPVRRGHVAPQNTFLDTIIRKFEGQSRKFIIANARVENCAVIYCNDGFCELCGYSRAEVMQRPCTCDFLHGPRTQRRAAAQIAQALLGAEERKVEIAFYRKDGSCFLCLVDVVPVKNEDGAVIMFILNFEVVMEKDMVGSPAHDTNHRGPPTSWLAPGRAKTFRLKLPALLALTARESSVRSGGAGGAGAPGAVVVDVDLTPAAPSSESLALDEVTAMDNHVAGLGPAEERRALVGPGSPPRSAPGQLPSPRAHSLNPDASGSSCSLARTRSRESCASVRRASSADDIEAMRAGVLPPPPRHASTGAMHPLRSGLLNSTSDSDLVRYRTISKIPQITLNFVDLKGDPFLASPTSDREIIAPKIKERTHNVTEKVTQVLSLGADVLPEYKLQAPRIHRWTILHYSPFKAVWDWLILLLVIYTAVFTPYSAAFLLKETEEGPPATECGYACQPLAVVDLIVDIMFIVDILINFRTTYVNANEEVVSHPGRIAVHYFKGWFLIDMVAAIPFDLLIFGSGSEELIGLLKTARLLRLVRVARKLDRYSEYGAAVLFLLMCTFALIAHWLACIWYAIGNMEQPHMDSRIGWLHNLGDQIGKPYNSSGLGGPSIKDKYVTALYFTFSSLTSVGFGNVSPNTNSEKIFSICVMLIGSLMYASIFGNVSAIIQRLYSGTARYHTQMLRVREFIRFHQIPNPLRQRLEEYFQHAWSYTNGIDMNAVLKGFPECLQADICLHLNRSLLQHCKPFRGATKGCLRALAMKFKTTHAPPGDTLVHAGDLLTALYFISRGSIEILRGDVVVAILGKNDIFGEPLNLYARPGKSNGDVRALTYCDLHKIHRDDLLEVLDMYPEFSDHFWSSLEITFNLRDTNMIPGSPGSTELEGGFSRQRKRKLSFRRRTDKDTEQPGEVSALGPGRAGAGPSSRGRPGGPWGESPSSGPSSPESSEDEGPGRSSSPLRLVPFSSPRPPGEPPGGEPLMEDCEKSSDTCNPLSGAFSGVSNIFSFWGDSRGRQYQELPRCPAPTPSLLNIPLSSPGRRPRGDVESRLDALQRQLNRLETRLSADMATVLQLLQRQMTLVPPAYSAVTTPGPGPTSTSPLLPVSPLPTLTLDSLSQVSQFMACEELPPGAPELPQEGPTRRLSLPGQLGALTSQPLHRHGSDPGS
row,Compound,"hERG current change (%, negative = inhibition) at 10uM"
1,CN(C)CCCN(C(=O)c1cc2ccccc2oc1=O)c1nc2ccc(F)cc2s1.Cl,-68.1%
2,CC(NC(=O)c1cnc2n(c1=O)CCS2)c1ccccc1 (stereo not drawn),3.42%
3,CCOC(=O)c1oc2ccccc2c1CN1CCN(C)CC1.Cl,-61.5%
4,O=[N+]([O-])c1ccc(C(O)CN2CCN(C/C=C/c3ccccc3)CC2)cc1 (stereo not drawn),-76.9%
5,Cc1nc2ccc(C(=O)Nc3ccccc3Cl)cc2s1,10.5%
6,Cc1ccc(NC(=O)C2CCCN(c3ncnc4c3nc3n4CCCCC3)C2)cc1Cl (stereo not drawn),-6.39%
7,Oc1ccccc1/C=N/NC(=S)NC1CC2CC1C1C=CCC21 (stereo not drawn),27.3%
8,CNC(=S)Nc1cc(C)ccc1OC(F)F,2.85%
9,Cl.ON=C1c2cc(OCCN3CCCCC3)ccc2-c2ccc(OCCN3CCCCC3)cc21,-58.1%
10,Cl.N=c1sccn1CC(=O)Nc1cc(S(=O)(=O)N2CCCC2)ccc1Cl,-39.5%
11,CCC1(C)Cc2ccccc2-c2c1c(=O)n(-c1ccc(C)cc1)c1nnnn21 (stereo not drawn),2.8%
12,O=S(=O)(c1ccc(Oc2ccccc2)cc1)N1CCOCC1,0.463%
13,CC(=O)Nc1ccc(NC(=O)c2oc3cc(C)c(C)cc3c2C)cc1,7.5%
14,N#Cc1cc(Nc2c(N)nc[nH]c2=O)c([N+](=O)[O-])cc1C#N,8.95%
15,Cc1ccccc1NC(=O)Cn1nnc(S(=O)(=O)c2ccc(C(C)(C)C)cc2)c1N,4.35%
16,COc1ccccc1-n1c(SCC(=O)NC2CCS(=O)(=O)C2)nc2cc([N+](=O)[O-])ccc21 (stereo not drawn),-16.2%
17,Cc1cc(N/N=C/c2ccccc2)nc(NCc2ccccc2)n1,-2.93%
18,O=C(O)c1ccccc1OC(=O)C12CC3CC(CC(C3)C1)C2,18.1%
19,CN(Cc1ccccn1)Cc1cn(Cc2ccccc2)nc1-c1ccc2c(c1)OCO2,-20.6%
20,O=C(COC(=O)c1ccc(S(=O)(=O)Nc2ccccc2)cc1)NCC1CCCO1 (stereo not drawn),1.33%
21,COc1ccc2sc(C)nc2c1NC(C)=O,9.21%
22,O=C(Nc1ccc(OC(F)(F)F)cc1)N1CCN(c2ccnc3cc(Cl)ccc23)CC1,-72.1%
23,Cc1c(CCOC(=O)CC23CC4CC(CC(C4)C2)C3)sc[n+]1CC(=O)c1ccc(Br)cc1.[Br-],-75.1%
24,O=C(Nc1ccccc1)c1ccc(CN2CCC(Cc3ccccc3)CC2)cc1,14.7%
